# Data from PubChem BioAssay.
# For some assays here: Measured potencies and affinities stand elsewhere. Calls of active or inactive are those of the source.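 The calls were made as follows, unless noted: active = fitted half-maximal concentration within the tested range, moderate curve steepness, significant signal drop, and little compound fluorescence or bead-linkage interference; inactive = the rest.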
# Columns and labels:
# [1] = molecular target: Cell division control protein 42 homolog (Homo sapiens) (UniProt P60953); assay: inhibition of fluorescent GTP binding to constitutively active Cdc42 – biochemical, multiplex bead flow cytometry, Bodipy-FL-GTP, dose response (AID 1333;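 active = fitted half-maximal concentration within the tested dose range, moderate curve steepness, a statistically real signal drop, and little compound fluorescence or tag-binding interference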)
# [2] = molecular target: Cell division control protein 42 homolog (Homo sapiens) (UniProt P60953); assay: inhibition of fluorescent GTP binding to wildtype Cdc42 – biochemical, multiplex bead flow cytometry, Bodipy-FL-GTP, dose response (AID 1334); conditions: bead-based flow cytometry, Bodipy-FL-GTP binding to GST-Cdc42; at 100 µM (top of the series) unless noted
# [3] = molecular target: GTPase HRas (Homo sapiens) (UniProt P01112); assay: Ras wt fluorescent GTP loading blockade – biochemical, wildtype, multiplex bead flow cytometry, dose response (AID 1335;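 active = fitted half-maximal concentration within 10 nM to 100 µM, steepness 0.5 to 2, significant signal drop, low assay interference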); conditions: bead-based flow cytometry, Bodipy-GTP binding to GST-Ras; at 100 µM (top of the series) unless noted
# [4] = test system: Ras-related protein Rab-7a (dog), GTP binding; assay: blockers of fluorescent GTP binding to Rab7 – biochemical, wildtype, multiplex bead flow cytometry, dose response (AID 1336; call rule not given here)
# [5] = molecular target: Ras-related C3 botulinum toxin substrate 1 (Homo sapiens) (UniProt P63000); assay: inhibition of wildtype Rac1 nucleotide loading – biochemical, multiplex bead flow cytometry, dose response (AID 1340;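 active = dose curve with midpoint inside tested range, moderate steepness, plateau gap beyond fit error, low compound glow and bead-link interference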); conditions: GST-Rac1 beads, Bodipy-FL-GTP binding; at 100 µM (top of the series) unless noted
# [6] = molecular target: GTPase HRas (Homo sapiens) (UniProt P01112); assay: blockade of GTP loading onto mutant Ras – biochemical, activated mutant, multiplex bead flow cytometry, dose response (AID 1341;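 active = dose-response curve with midpoint inside the tested range, moderate steepness, significant amplitude and little compound fluorescence or bead-attachment interference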;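 also: GST-tagged constitutively activated Ras mutant immobilized on beads and multiplexed with other GTPases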)
# [7] = hit retest on RPL19A-GFP reporter strain – cell-based, S. cerevisiae, flow cytometry, cherry picks, mother/daughter gates, confirmation (AID 2270;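 active = GFP response below 50% of the DMSO control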); conditions: 3 h, at 10 µM, stronger effect = lower value, 100 = same GFP as DMSO wells
# [8] = yeast TOR pathway reporter LAP4-GFP change – cell-based, cherry picks, flow cytometry, mother/daughter gates, confirmation (AID 2271;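 active = GFP response above 150% of the DMSO control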;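 also: ratio of sample to DMSO plate mean so 100% equals DMSO level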); conditions: S. cerevisiae LAP4-GFP strain, 3 h, at 10 µM, stronger effect = higher value, 100 means same as DMSO control
# [9] = TOR pathway reporter MEP2-GFP, retest of hits – S. cerevisiae, flow cytometry GFP, cherry picks, confirmation (AID 2272;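 active = GFP response above 150% of the DMSO control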;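 also: ratio of well signal to plate DMSO mean so 100% equals DMSO level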); conditions: S. cerevisiae MEP2-GFP strain, 3 h, at 10 µM, stronger effect = higher value
# [10] = yeast AGP1-GFP fluorescence change, single-dose – cell-based, flow cytometry, S. cerevisiae, cherry picks, confirmation (AID 2273;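 active = GFP response above 150% of the DMSO level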;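 also: median GFP channel fluorescence over the whole cell population gate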); conditions: S. cerevisiae AGP1-GFP strain, 3 h, at 10 µM
# [11] = TOR pathway CIT2 reporter hit retest – S. cerevisiae, GFP fusion, cherry picks, mother/daughter gates, confirmation (AID 2274;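 active = GFP response above 150% of the DMSO level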); conditions: S. cerevisiae CIT2-GFP strain, flow cytometry, 3 h, at 10 µM, stronger effect = higher value
# [12] = measured here: daughter cell gate
# [13] = measured here: mother cell gate
# GTPase HRas (Homo sapiens), sequence (P01112 whole entry, looked up): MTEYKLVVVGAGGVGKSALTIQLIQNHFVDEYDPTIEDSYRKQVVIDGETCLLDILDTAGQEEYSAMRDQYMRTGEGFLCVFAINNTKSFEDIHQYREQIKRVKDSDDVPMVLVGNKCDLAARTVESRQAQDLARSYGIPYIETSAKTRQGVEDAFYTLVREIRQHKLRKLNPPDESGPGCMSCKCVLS
# Cell division control protein 42 homolog (Homo sapiens), sequence (P60953 whole entry, looked up): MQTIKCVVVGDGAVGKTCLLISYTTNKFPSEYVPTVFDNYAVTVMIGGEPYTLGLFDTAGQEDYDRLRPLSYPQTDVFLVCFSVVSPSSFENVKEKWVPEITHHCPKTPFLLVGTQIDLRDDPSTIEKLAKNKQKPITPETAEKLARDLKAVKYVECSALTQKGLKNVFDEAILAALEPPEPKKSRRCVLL
smiles,measurement,setting,value
Cc1ccccc1OCCn1cc(C(=O)O)c2ccccc21,outcome,[1],inactive
same,"fluorescence, percent of control (lower = inhibition)",[2],96.9%
same,"GTP binding, percent of control",[3],131%
same,outcome,[4],inactive
same,"GTP binding signal, raw median fluorescence (lower = inhibition) (MCF (arbitrary fluorescence units))",[5],83.8
same,outcome,[6],inactive
Cc1ccc(CSCc2ccc(C(=O)O)o2)cc1,outcome,[1],inactive
same,"fluorescence, percent of control (lower = inhibition)",[2],50.3%
same,"GTP binding, percent of control",[3],74.2%
same,outcome,[4],inactive
same,"GTP binding signal, raw median fluorescence (lower = inhibition) (MCF (arbitrary fluorescence units))",[5],28.2
same,outcome,[6],inactive
C(=N\Nc1nn2cnnc2c2ccccc12)/c1ccco1,outcome,[1],inactive
same,"fluorescence, percent of control (lower = inhibition)",[2],31.6%
same,"GTP binding, percent of control",[3],64.2%
same,outcome,[4],inactive
same,"GTP binding signal, raw median fluorescence (lower = inhibition) (MCF (arbitrary fluorescence units))",[5],142
same,outcome,[6],inactive
COc1ccc(C(=O)Nc2cc(Cl)ccc2C(=O)O)cc1,outcome,[1],inactive
same,"fluorescence, percent of control (lower = inhibition)",[2],30.8%
same,"GTP binding, percent of control",[3],75.6%
same,outcome,[4],inactive
same,"GTP binding signal, raw median fluorescence (lower = inhibition) (MCF (arbitrary fluorescence units))",[5],272
same,outcome,[6],inactive
Cc1ccc(N=Nc2c(N)[nH]n3c(=O)cc(C)nc23)cc1,outcome,[1],inactive
same,"fluorescence, percent of control (lower = inhibition)",[2],48.4%
same,"GTP binding, percent of control",[3],61%
same,outcome,[4],inactive
same,"GTP binding signal, raw median fluorescence (lower = inhibition) (MCF (arbitrary fluorescence units))",[5],0
same,outcome,[6],inactive
COc1ccc(C)cc1NC(=O)COC(C)=O,outcome,[1],inactive
same,"fluorescence, percent of control (lower = inhibition)",[2],94.8%
same,"GTP binding, percent of control",[3],180%
same,outcome,[4],inactive
same,"GTP binding signal, raw median fluorescence (lower = inhibition) (MCF (arbitrary fluorescence units))",[5],179
same,outcome,[6],inactive
O=C(O)c1ccccc1C(=O)OCc1ccc(F)cc1F,outcome,[1],inactive
same,"fluorescence, percent of control (lower = inhibition)",[2],89.8%
same,"GTP binding, percent of control",[3],106%
same,outcome,[4],inactive
same,"GTP binding signal, raw median fluorescence (lower = inhibition) (MCF (arbitrary fluorescence units))",[5],72.5
same,outcome,[6],inactive
COc1cc(C(=S)NC2CCCCC2)ccc1O,outcome,[1],inactive
same,"fluorescence, percent of control (lower = inhibition)",[2],46.9%
same,"GTP binding, percent of control",[3],62.4%
same,outcome,[4],inactive
same,"GTP binding signal, raw median fluorescence (lower = inhibition) (MCF (arbitrary fluorescence units))",[5],209
same,outcome,[6],inactive
COc1cc(/C=C/C(=O)Nc2ccc3nc4n(c(=O)c3c2)CCCC4)cc(OC)c1OC,outcome,[1],inactive
same,"fluorescence, percent of control (lower = inhibition)",[2],32.7%
same,"GTP binding, percent of control",[3],72%
same,outcome,[4],inactive
same,"GTP binding signal, raw median fluorescence (lower = inhibition) (MCF (arbitrary fluorescence units))",[5],200
same,outcome,[6],inactive
CC(C)NC(=S)N=Nc1c(O)[nH]c2ccc([N+](=O)[O-])cc12,outcome,[1],inactive
same,"fluorescence, percent of control (lower = inhibition)",[2],29.1%
same,"GTP binding, percent of control",[3],67.1%
same,outcome,[4],inactive
same,"GTP binding signal, raw median fluorescence (lower = inhibition) (MCF (arbitrary fluorescence units))",[5],128
same,outcome,[6],inactive
COc1cc2c(cc1OC)-c1cc(NCc3ccccn3)nc(=O)n1CC2,outcome,[1],inactive
same,"fluorescence, percent of control (lower = inhibition)",[2],30.7%
same,"GTP binding, percent of control",[3],68.3%
same,outcome,[4],inactive
same,"GTP binding signal, raw median fluorescence (lower = inhibition) (MCF (arbitrary fluorescence units))",[5],182
same,outcome,[6],inactive
Oc1c(C=Nc2cccc3cccnc23)sc2ccccc12,outcome,[1],inactive
same,"fluorescence, percent of control (lower = inhibition)",[2],93.4%
same,"GTP binding, percent of control",[3],177%
same,outcome,[4],inactive
same,"GTP binding signal, raw median fluorescence (lower = inhibition) (MCF (arbitrary fluorescence units))",[5],199
same,outcome,[6],inactive
CCN(CC)c1ccc2c(c1)oc(=O)c1c(Cl)cc(=O)oc12,outcome,[1],inactive
same,"fluorescence, percent of control (lower = inhibition)",[2],29%
same,"GTP binding, percent of control",[3],72.6%
same,outcome,[4],inactive
same,"GTP binding signal, raw median fluorescence (lower = inhibition) (MCF (arbitrary fluorescence units))",[5],226
same,outcome,[6],inactive
CCOc1nnc(C)c2c(C)n(-c3cccc(OC)c3)nc12,outcome,[1],inactive
same,"fluorescence, percent of control (lower = inhibition)",[2],55.9%
same,"GTP binding, percent of control",[3],67.2%
same,outcome,[4],inactive
same,"GTP binding signal, raw median fluorescence (lower = inhibition) (MCF (arbitrary fluorescence units))",[5],194
same,outcome,[6],inactive
same,GFP response vs DMSO,[7],104% (inactive)
same,GFP response vs DMSO,[7]; [12],102%
same,GFP response vs DMSO,[7]; [13],106%
same,GFP response relative to DMSO,[8],98.7% (inactive)
same,GFP response relative to DMSO,[8]; measured here: daughter cell gate response,98.7%
same,GFP response relative to DMSO,[8]; measured here: mother cell gate response,100%
same,GFP response vs DMSO,[9],102% (inactive)
same,"GFP response, % of DMSO",[10],99.8% (inactive)
same,"GFP response, % of DMSO",[11],108% (inactive)
same,"GFP response, % of DMSO",[11]; [12],105%
same,"GFP response, % of DMSO",[11]; [13],109%
